In PubChem BioAssay AID1508600 (Functional Genomics Laboratory (NCATS/FGL), 2020):
Hit rate of the full screen: of about 53,000 sequences, about 3,700 (7%) were called active. Many of the other results were omitted from the sample, so actives are more common in it than they were. Unmarked numbers belong to inactive results.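 How the source made its calls: active means gene knockdowns whose robust z-score for IL-1 alpha signal is at least 2 or at most -2, so actives lie on both sides; inactive means the rest.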

Test: Components of the Cytosolic LPS Sensing Pathway: Gene Identification via Genome-wide siRNA Screen;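 further: robust z of the log signal after scaling to non-targeting control siRNA wells of the plate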
Conditions: RAW264.7 macrophages, IL-1a HTRF, actives lie on both sides, screened at 100 nM (by protocol), cells primed 5 h with Pam3CSK4 first
In short: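 Read-out: IL-1a HTRF on supernatant, divided by plate negative-control median ×100, log-transformed and converted to robust z-score. Cells were RAW264.7 given 100 nM siRNA, Pam3CSK4-primed 5 hours, then LipidA-transfected 24 hour.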
With GCUCUGAUAUUCUCAUCAATT against Olfr39 the z-score was 1.25. For GGCCUAUUUUUUCAUAGUUTT against Ptprs, the z-score was 0.0729. Sequence GGAUGAAGUGUGUUUUGGCTT against Sim1 has a z-score of 0.95. Sequence GGAGAUCUUAGAGAAAUUATT against Pak1 has a z-score of -0.956. In the case of GGGACACAUACUGUAGUAUTT against Pspc1, the z-score is reported as 0.00343. Work on GGCUUUCCAGAAGACAGAATT against Cyp2s1 yielded a z-score of 0.469. With GGACAACUUCAACAGCACUTT against Rab13 the z-score was -1.31. For GGUGUUCAGGAGAUGAUGCTT against Cdt1, the z-score was 0.0123. Work on GGGUUUAUAAAACUGAAGUTT against Cav2 yielded a z-score of 0.672. In the case of GGGACACCCUUUGAAGAUGTT against Ube2b, the z-score is reported as -0.314. “GGACAACAAGAUCAGGACCTT against Akap4” gave a z-score of 0.535. Sequence GGUCACUGUUAGUUAUUAATT against Tcerg1l has a z-score of 0.954. For GGUGGAAUAACAGAUAAAATT against Cutc, the z-score was 0.255. With CGACAAGAAAACAUACUAGTT against Gins4 the z-score was 2.28 (active). GCUUGUUUACAUCGGACUUTT against Samt2 showed a z-score of 0.9. Sequence GGAAUUUUCUGGAAAUCCATT against Tctn2 has a z-score of -0.111. With GGUCAUUGUCAAAGUCAAGTT against Nutm1 the z-score was 2.4 (active). For CCCUUUUGUUUAGCUGAUCTT against Glrp1, the z-score was -2.14 (active). With GCUUCCUACCAUGAUGGUCTT against Otol1 the z-score was 2.13 (active). With CCGUUUAUUUAUCAGCUGGTT against Spsb4 the z-score was -1.18. In the case of GCUACUAUCACAUAUGCACTT against Olfr1122, the z-score is reported as -2.09 (active). In the case of GGUUCAACGCAAAGUUCGCTT against Aldh4a1, the z-score is reported as 0.347. In the case of GCUAGCACUAAGUGAACCUTT against Ppp1r21, the z-score is reported as 1.25. Sequence GGUUCCUCAAGAUCAUCAUTT against P2ry13 has a z-score of 0.051. Sequence GUGUUUUACCAUUGGACAUTT against Klra20 has a z-score of 1.58. GGACAUGAAAGAAACGGUGTT against Bbc3 showed a z-score of -0.282. In the case of GGUCCUUUCCCAUAACCUGTT against Swap70, the z-score is reported as -0.922. With GGAUGAGAAAUACUUUCGGTT against C8a the z-score was 0.126. For CCUAACCAUCGACUUCUUCTT against Wfs1, the z-score was -0.189. Work on GCUGUGCAAGGUGAGGAAATT against Rps4l yielded a z-score of 1.25. In the case of GGGAAAAGAUUCAGCUAGATT against Ntn4, the z-score is reported as -1.16. With “GGGAAAUUGUGUAGCAGCUTT against Slc25a29” the z-score was -2.76 (active). In the case of “GCAUUACUUUAAGCCAUAUTT against Rbl1”, the z-score is reported as 3.57 (active). For “GGAGCUUACAUGGUCCCUATT against Prss37”, the z-score was -0.238. With GCAAACGACUGUGACAAAATT against Ly6m the z-score was -0.0028. For GCCGCACGUUUUUGAGUUGTT against Islr2, the z-score was -0.554. GCAUAAAUUUCAAGAGCGCTT against Gigyf1 showed a z-score of -0.243. For GCUCUACAUCGAAUUGCUGTT against Lig4, the z-score was 4.14 (active). CGUAGAUCUGGAUUGCUUUTT against Poli showed a z-score of 1.74. Work on GCUUAUCGAAUUCUUCUCCTT against Cnpy2 yielded a z-score of 0.417. For GGAGCAACAGAGAUUUCUUTT against Sergef, the z-score was 2.07 (active). For GGAUGGUACAGGUCUGGUGTT against Fgfr3, the z-score was 4.82 (active). Sequence GGAGAUCUUGAGAUUGUAUTT against Ticrr has a z-score of 0.424. In the case of UAGUCAUUGGGAUUCCUUCTT against Olfr112, the z-score is reported as 2.98 (active). CGGCAACCGGCACUAUAAATT against Pnoc gave a z-score of 0.231. In the case of GCCAAAUUGUCCCGGGCAUTT against Usp39, the z-score is reported as 0.457. GCUUGGUGUAAUCAUGCGCTT against Prl7d1 showed a z-score of 0.314. GCCAUUUGAAACUCUCCUGTT against Gstp3 showed a z-score of -1.71. With GGUUGACCUGUGCUUUUCGTT against Arr3 the z-score was -0.625. With GGUGCAAAGCUUGAAAAUGTT against Gpr150 the z-score was -0.324. Sequence GGUCAAUUCCCAUACCCUGTT against Tfr2 has a z-score of -1.23. With GGACAUUGCUAACUGCCUUTT against Snx16 the z-score was 2.37 (active). Sequence GCGCACAAGCCUUACUAAATT against Zfp560 has a z-score of 0.0854. With GGGCAUUGUUGAGCACCUUTT against Pgap6 the z-score was -1.81. For GGACAGUGCCACUUAAACCTT against Tbxa2r, the z-score was -1. For GGAUGAAGAAACAAGAAAGTT against Tmc1, the z-score was -2.46 (active). For GGAAGACGAAGAGUUUGGATT against Aqp5, the z-score was 2.37 (active). GGUAAGGACUAUUUGAAUUTT against Lpar1 gave a z-score of -0.429. CGGAUACAGGUUCGGGUAATT against Nemp1 gave a z-score of 1.06. In the case of GGCCAGUGUAUUUGACCUGTT against Slc22a18, the z-score is reported as -1.24. For GCAUACAAGACCGUGAUCATT against Psmc4, the z-score was -2.03 (active). With GGACUUCAGUUACAACCGGTT against Nr1h3 the z-score was -0.174. Sequence GGUUGUGUUUACCAUGAAGTT against Rps6ka6 has a z-score of 0.684. GGCUGUUUGGCUUGUUUAATT against Golga7 showed a z-score of 1.82. For GGAAAUUGGCACCAUUACUTT against St3gal1, the z-score was 2.14 (active). Work on GGAUGUGAUCCUACUGACATT against Tmem208 yielded a z-score of 0.793. Work on GGAUUUUCUCUAUGCAGGCTT against Dcaf15 yielded a z-score of 0.0862. In the case of GCACUAAGCUUUAUUCAUCTT against Mast2, the z-score is reported as -0.0104. With GGUGAUUGACAGAUUCUGATT against Nr4a1 the z-score was -0.613. Sequence GCCAUUAAUGUACCAGGUUTT against Olfr894 has a z-score of -0.202. Work on GGAGUUGGUUCUGUGUUAUTT against Tcf7l2 yielded a z-score of -0.271. Work on GGACAUGACAUCCAAAGACTT against Prmt1 yielded a z-score of -0.649. For CCUUUGGUGAAGCCUGGAUTT against Kiss1, the z-score was -0.0609. Sequence GGUUAGAAAACAAUAUCAGTT against 9530053A07Rik has a z-score of 0.88. With GCUUUAAUUGUGAAAGCACTT against Miga1 the z-score was -2.26 (active). For GGAUAUCAACAGAUACAUCTT against Serpina12, the z-score was -0.493. With GGCUCAUUCCUCUUCUUCCTT against Serhl the z-score was -3.08 (active). For GGACAGUUUGAUGAUGCCGTT against Coprs, the z-score was -2.87 (active). With GCCACUUGUGCUAAGCUGUTT against Ager the z-score was -0.768. Work on GCUGUUGUUCAAUGCCCUGTT against Olfr392 yielded a z-score of -0.616. With GCAGUAAAAUGACAUUUGGTT against Dennd6b the z-score was 0.694. Sequence GGAUAAGGAGAUGAAUUCCTT against Aard has a z-score of 1.01. For GGCUUCAAAGGCAAAGUUCTT against Fbf1, the z-score was -1.5. With GGUUCCAUAGCAGACAAAATT against Mrpl24 the z-score was 0.513. In the case of GGGAGCUACGUUCAGAAGUTT against Gckr, the z-score is reported as 1.63. With GGAUUACCGGCAGCUGGAATT against Dnm1 the z-score was 2.24 (active). Sequence GGAAAUCUCAGGUGAGGUCTT against Clcc1 has a z-score of -0.127. With GGACCUGAACGAUCUCGUUTT against Cyp4a12a the z-score was 1.65. CCAGCAUGCAUGAACGAGUTT against Carnmt1 showed a z-score of 0.508. CCGAGAACAGUUGAAGAAGTT against Srbd1 showed a z-score of 0.174. For GGAAGAACGACAAGAACAUTT against Tgfbr2, the z-score was 1.02. GGAUUUCAAACACGUCUUUTT against Asic5 showed a z-score of 0.222. GGCACAGAAUAUCCACCACTT against Olfr283 gave a z-score of -1.01. GUUCCCUACAAGUUCUUCCTT against Phox2a showed a z-score of 1.54. In the case of GGACAGGUGUCGAUCAAACTT against Zfp280c, the z-score is reported as 0.0987. With GGAUCAAACAAAUCAUCAATT against Plscr4 the z-score was -0.895. Work on GGAUUUCAUUCCAAACAUGTT against Hbs1l yielded a z-score of -0.161. For CCUCAAAUUUUGGGUCUCATT against Bcat2, the z-score was -1.48. For GCAAGAGCAUGCUUACGGUTT against Ccl1, the z-score was -0.324. GGGUUUUUUUUUUCCUUCCTT against Hsd17b1 gave a z-score of -0.0306. With GGACUCACAGAAAUUUCCATT against Slc36a1 the z-score was -1.53. GGGAAUUUCAGGCUAUAUUTT against Taf2 showed a z-score of 1.13. GGCUGUCAAAACAGUGCUCTT against Hmgcs2 showed a z-score of 1.45. GGUGAUGCUGGAAUCUUCCTT against Svop gave a z-score of 0.216. With GCUUUUGACGAGCAAGCAGTT against Eme1 the z-score was 1.47. For GCCUUGGUACACUAAACUCTT against Rhcg, the z-score was -0.426. For GGCUGUCUUCAUCUUAGAUTT against Copz2, the z-score was -2.61 (active). In the case of GGGCCUGAUUUGUCCUCACTT against Sytl1, the z-score is reported as -1.57.
